# Values joined by “and” are separate entries in the source; they are usually repeats but may differ in a detail not shown here. Equal values may be shown once. Some compounds were tested as several samples or in several runs, with calls that do not always agree. Active and inactive are the calls of the source.
# Legend:
# [1] = test system: PRMT1 (protein arginine N-methyltransferase 1); assay: PRMT1 binders on small-molecule microarrays, primary screen, biochemical, small-molecule microarray, 635 nm fluorescence (AID 1088); details: small-molecule microarray binding, higher = more signal;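 note: binding of Prmt1 protein to compounds spotted on small-molecule microarray slides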
# [2] = yeast growth modulation, basal conditions, primary screen, YJM789 clinical isolate, OD600, 24 h (AID 1089);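 note: growth of clinical yeast isolate S. cerevisiae YJM 789 seeded 1000 cells per well; test concentration not given here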; details: S. cerevisiae YJM789 growth, higher = more signal, called active from +8 up or from −8 down
# [3] = fission yeast growth modulation, primary screen, strain 972, OD600, 24 h, no modulator (AID 1090);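 note: basal condition with compound alone and no growth modifier present; test concentration not given here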; details: S. pombe 972 growth, higher = more signal, called active from +8 up or from −8 down
# [4] = S. cerevisiae growth modulation with rapamycin, primary screen, strain BY4716, OD600, 96 h (AID 1091); details: higher = more signal, called active from +8 up or from −8 down; note: test concentration not given here
# [5] = biological target: Torsin-1A-interacting protein 2 (Homo sapiens) (UniProt Q8NFQ8); assay: LULL1 binders on small-molecule microarray, primary screen, cell lysate, human LULL1 lysate, 635/667 nm fluorescence (AID 1092); details: hLULL1 lysate binding, 635 nm fluorescence, higher = more signal;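 note: probe is lysate of COS7 cells overexpressing human LULL1; score merges per-feature 667 nm fluorescence with signal-to-noise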
# [6] = E. coli growth modulation, two-sided OD650, primary screen, E. coli filamentation project, strain DRC41, 24 h (AID 1093); details: OD650, 24 h, higher = more signal, called active from +8 up or from −8 down;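 note: MC1000 strain lacking acrAB efflux and sulA so SOS filamentation is blocked; test concentration not given here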
# [7] = small-molecule microarray binders of probe aLefty2, primary screen, biochemical, biotinylated probe, 635/667 nm fluorescence (AID 1094); details: higher = more signal;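 note: score merges spot fluorescence near 667 nm with spot signal-to-noise ratio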
# [8] = test system: Noggin (protein binding on small-molecule microarray); assay: Noggin binders on small-molecule microarray, primary screen, biochemical, 635/667 nm fluorescence (AID 1095); details: 635 nm fluorescence, higher = more signal;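 note: score merges 667 nm feature fluorescence with signal to noise over triplicate slides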
# [9] = biological target: Neurogenic locus notch homolog protein 3 (Homo sapiens) (UniProt Q9UM47); assay: NOTCH3 binders on small-molecule microarray, primary screen, biochemical, 635/667 nm fluorescence (AID 1096); details: NOTCH3 binding, 635 nm fluorescence, higher = more signal
# [10] = small-molecule microarray binders of probe aEGFR, primary screen, biochemical, biotinylated probe, 635/667 nm fluorescence (AID 1097); details: higher = more signal;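 note: probe is a biotinylated anti-EGFR antibody binding compounds printed on slides; score combines fluorescence near 667 nm and signal to noise of each spot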
# [11] = test system: Plasmodium falciparum Sir2 (PF13_0152, Sir2A); assay: pfSir2 binders on small-molecule microarrays, primary screen, biochemical, small-molecule microarray, 635 nm fluorescence (AID 1098); details: small-molecule microarray binding, fluorescence 635 nm; higher = more signal;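 note: score merges spot fluorescence intensity with its signal-to-noise ratio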
# [12] = small-molecule microarray binders of probe aDKK1, primary screen, biochemical, biotinylated probe, 635/667 nm fluorescence (AID 1099); details: higher = more signal;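 note: score merges 667nm spot fluorescence with signal to noise across triplicate slides; reference of the scale not given here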
# [13] = small-molecule microarray binders of probe aCHRDL2, primary screen, biochemical, biotinylated probe, 635/667 nm fluorescence (AID 1100); details: higher = more signal
# [14] = splicing luciferase reporter signal modulators, primary screen, spliceosome inhibition project, cell-based, HEK293, splice +/- reporter (AID 1101); details: luminescence, 24 h, higher = more signal, called active from +8 up or from −8 down;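 note: HEK293 cells carrying a splicing-competent luciferase reporter gene; test concentration not given here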
# [15] = biological target: Fibroblast growth factor 10 (Homo sapiens) (UniProt O15520); assay: FGF10 binders on small-molecule microarrays, primary screen, biochemical, small-molecule microarray, 635 nm fluorescence (AID 1102); details: FGF10 binding, fluorescence 635 nm, higher = more signal
# [16] = test system: glycogen synthase kinase-3 (GSK3A per assay name; protocol says GSK3B); assay: GSK3 binders on small-molecule microarrays, primary screen, biochemical, small-molecule microarray, 635 nm fluorescence, GSK3A (AID 1103); details: small-molecule microarray binding, fluorescence 635 nm; higher = more signal; note: the record names both GSK3A and GSK3B
# [17] = biological target: Epidermal growth factor receptor (Homo sapiens) (UniProt P00533); assay: EGFR binders on small-molecule microarrays, primary screen, biochemical, small-molecule microarray, 635 nm fluorescence (AID 1104); details: EGFR binding, higher = more signal;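 note: score merges 667 nm emission intensity with spot signal to noise over triplicate slides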
# [18] = biological target: Follistatin-related protein 3 (Homo sapiens) (UniProt O95633); assay: FSTL3 binders on small-molecule microarrays, primary screen, biochemical, small-molecule microarray, 635 nm fluorescence (AID 1105); details: FSTL3 binding, higher = more signal;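 note: score merges emission near 667 nm and signal to noise per printed spot across three slides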
# [19] = biological target: Dickkopf-related protein 1 (Homo sapiens) (UniProt O94907); assay: DKK1 binders on small-molecule microarrays, primary screen, biochemical, small-molecule microarray, 635 nm fluorescence scan (AID 1106); details: DKK1 binding, higher = more signal;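 note: score merges emission near 667 nm with signal to noise over three replicate slides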
# [20] = test system: Inhibin beta A chain (activin A); assay: INHBA (activin A) binders on microarrays, primary screen, biochemical, small-molecule microarray, 635 nm fluorescence scan (AID 1107); details: small-molecule microarray binding, higher = more signal;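 note: mouse activin A protein probed at 4.33 µg/mL on printed slides; score merges bound-protein fluorescence near 667 nm with spot signal-to-noise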
# Sequence of Epidermal growth factor receptor (Homo sapiens) (P00533 whole entry, looked up): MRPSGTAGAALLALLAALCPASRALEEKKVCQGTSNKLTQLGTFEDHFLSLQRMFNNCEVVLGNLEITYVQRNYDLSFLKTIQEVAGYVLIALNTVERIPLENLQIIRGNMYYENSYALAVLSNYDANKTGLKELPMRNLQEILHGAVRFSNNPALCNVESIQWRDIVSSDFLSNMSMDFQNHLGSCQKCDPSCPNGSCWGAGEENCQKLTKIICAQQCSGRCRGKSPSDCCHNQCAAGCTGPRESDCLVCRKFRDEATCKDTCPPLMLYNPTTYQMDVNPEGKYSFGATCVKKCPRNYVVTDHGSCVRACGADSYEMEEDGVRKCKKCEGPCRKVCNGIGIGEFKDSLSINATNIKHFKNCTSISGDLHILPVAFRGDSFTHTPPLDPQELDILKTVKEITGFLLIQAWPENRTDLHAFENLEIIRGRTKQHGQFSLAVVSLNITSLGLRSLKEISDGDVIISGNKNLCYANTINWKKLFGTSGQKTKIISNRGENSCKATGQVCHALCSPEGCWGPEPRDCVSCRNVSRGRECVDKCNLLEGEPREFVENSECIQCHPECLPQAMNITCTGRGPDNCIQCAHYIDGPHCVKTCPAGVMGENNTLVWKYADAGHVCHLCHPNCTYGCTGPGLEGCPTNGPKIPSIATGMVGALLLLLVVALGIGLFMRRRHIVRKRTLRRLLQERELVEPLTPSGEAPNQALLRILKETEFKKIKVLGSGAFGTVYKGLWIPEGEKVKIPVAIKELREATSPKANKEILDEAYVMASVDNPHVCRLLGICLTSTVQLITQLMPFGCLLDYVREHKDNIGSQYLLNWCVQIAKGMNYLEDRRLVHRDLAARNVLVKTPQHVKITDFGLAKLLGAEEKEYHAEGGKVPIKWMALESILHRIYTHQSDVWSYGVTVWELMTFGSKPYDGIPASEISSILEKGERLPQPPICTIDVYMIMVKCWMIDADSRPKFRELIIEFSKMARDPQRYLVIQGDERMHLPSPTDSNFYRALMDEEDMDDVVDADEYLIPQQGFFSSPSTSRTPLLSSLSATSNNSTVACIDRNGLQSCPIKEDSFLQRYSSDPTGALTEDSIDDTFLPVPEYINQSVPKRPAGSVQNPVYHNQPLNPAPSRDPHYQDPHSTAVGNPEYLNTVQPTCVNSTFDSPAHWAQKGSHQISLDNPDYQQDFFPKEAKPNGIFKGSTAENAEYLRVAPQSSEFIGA
# Sequence of Dickkopf-related protein 1 (Homo sapiens) (O94907 whole entry, looked up): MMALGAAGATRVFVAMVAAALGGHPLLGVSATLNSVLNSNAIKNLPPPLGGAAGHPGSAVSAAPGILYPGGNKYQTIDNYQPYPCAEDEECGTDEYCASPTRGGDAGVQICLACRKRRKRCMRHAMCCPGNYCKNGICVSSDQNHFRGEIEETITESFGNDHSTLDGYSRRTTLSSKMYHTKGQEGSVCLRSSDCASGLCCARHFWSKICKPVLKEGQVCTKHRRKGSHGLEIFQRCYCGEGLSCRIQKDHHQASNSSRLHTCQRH
# Sequence of Follistatin-related protein 3 (Homo sapiens) (O95633 whole entry, looked up): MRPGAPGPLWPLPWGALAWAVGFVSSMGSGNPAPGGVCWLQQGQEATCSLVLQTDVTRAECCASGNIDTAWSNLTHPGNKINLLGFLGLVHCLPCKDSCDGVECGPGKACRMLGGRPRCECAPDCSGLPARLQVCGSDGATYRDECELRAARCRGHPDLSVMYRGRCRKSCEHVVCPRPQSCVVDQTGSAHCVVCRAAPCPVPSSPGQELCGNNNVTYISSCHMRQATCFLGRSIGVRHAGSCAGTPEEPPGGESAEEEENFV
# Sequence of Neurogenic locus notch homolog protein 3 (Homo sapiens) (Q9UM47 whole entry, looked up): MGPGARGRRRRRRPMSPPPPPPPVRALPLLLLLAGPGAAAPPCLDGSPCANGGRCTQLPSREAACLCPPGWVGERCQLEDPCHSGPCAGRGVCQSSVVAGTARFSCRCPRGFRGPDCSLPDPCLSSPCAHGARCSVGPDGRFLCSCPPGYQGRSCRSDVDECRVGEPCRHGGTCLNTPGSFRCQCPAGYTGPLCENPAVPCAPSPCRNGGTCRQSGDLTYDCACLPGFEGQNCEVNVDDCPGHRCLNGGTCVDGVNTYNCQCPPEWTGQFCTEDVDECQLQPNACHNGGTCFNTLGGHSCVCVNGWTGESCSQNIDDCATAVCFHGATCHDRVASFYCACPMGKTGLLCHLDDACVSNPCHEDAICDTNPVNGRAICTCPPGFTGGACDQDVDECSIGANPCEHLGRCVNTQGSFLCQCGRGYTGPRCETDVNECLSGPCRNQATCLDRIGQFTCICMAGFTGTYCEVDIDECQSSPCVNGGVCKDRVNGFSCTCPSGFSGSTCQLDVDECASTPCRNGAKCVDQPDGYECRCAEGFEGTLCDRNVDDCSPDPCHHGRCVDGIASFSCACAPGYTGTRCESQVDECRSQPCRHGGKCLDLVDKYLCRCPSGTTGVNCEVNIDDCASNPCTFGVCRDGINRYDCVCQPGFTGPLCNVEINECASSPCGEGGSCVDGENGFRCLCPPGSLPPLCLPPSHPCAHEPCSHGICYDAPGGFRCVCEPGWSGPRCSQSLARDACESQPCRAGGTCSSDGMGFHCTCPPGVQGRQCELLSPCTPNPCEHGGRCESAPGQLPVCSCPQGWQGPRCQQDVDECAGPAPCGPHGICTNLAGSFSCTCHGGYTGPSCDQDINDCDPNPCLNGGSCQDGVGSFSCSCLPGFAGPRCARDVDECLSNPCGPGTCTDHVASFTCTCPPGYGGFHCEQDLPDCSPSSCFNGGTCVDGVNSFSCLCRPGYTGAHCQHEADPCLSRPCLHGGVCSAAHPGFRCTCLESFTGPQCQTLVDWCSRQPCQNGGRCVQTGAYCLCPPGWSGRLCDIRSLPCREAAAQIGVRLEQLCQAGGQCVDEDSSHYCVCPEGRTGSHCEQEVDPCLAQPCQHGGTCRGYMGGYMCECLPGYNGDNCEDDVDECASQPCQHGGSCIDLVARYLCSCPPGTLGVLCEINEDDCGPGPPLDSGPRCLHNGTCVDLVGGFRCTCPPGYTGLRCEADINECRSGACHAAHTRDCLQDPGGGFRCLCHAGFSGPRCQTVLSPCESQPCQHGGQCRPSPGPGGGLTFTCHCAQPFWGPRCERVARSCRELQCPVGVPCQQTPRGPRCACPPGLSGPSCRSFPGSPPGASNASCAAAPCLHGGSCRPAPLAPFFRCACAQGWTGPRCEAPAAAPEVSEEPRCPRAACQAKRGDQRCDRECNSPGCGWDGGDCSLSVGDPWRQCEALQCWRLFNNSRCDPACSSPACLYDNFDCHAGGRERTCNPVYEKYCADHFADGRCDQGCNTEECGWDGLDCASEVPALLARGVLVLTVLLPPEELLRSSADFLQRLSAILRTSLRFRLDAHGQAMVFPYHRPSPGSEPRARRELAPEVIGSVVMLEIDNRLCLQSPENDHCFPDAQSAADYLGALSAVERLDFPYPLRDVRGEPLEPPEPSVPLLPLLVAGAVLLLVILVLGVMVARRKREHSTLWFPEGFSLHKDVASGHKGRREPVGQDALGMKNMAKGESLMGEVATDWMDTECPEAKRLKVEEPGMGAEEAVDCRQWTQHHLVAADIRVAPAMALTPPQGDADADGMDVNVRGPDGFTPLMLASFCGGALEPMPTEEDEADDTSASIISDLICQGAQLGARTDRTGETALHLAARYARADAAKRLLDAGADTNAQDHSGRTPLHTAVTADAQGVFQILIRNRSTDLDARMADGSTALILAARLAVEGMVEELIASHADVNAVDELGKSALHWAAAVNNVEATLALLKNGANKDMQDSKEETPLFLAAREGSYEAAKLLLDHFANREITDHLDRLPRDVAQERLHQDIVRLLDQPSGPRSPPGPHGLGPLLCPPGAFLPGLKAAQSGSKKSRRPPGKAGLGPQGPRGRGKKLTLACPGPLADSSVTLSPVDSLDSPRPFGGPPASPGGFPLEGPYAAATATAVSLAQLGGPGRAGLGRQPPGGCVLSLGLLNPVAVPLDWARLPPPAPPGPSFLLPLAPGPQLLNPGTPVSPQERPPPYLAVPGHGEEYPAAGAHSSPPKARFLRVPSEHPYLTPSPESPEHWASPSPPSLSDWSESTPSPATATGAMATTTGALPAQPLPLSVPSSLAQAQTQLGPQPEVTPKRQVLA
# Sequence of Fibroblast growth factor 10 (Homo sapiens) (O15520 whole entry, looked up): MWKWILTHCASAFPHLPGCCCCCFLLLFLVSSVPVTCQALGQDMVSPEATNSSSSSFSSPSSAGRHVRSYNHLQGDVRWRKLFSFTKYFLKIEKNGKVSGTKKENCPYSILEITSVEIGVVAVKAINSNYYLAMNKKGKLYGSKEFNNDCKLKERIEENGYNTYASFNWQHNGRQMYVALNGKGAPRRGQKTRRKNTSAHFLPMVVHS
# Sequence of Torsin-1A-interacting protein 2 (Homo sapiens) (Q8NFQ8 whole entry, looked up): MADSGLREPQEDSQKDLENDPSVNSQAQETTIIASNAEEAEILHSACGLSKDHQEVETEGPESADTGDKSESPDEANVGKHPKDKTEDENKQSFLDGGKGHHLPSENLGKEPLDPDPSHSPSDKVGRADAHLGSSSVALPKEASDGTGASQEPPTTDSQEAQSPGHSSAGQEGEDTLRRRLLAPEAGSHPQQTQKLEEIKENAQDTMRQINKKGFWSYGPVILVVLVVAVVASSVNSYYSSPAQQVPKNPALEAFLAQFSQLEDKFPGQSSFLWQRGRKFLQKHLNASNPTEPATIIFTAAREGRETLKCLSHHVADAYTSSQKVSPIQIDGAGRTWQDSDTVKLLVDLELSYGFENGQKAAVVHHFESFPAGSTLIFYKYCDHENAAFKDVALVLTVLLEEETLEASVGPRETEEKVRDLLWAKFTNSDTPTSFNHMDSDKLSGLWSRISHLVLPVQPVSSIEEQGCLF
SMILES,composite z-score [1],z-score [2],z-score [3],z-score [4],composite z-score [5],z-score [6],composite z-score [7],composite z-score [8],composite z-score [9],composite z-score [10],composite z-score [11],composite z-score [12],composite z-score [13],z-score [14],composite z-score [15],composite z-score [16],composite z-score [17],composite z-score [18],composite z-score [19],composite z-score [20]
CO[C@H]1COC(=O)CC=C[C@H](C)[C@H](OC)COC(=O)[C@@H](C)COC(=O)CC=C[C@@H]1C,0.65 and 1.07,-0.23 (inactive) and -0.132 (inactive),-0.121 (inactive) and -1.49 (inactive),-0.324 (inactive) and -0.586 (inactive),-0.0624 and -0.0356,0.432 (inactive) and 0.839 (inactive),-0.177 and -0.239,0.74 and 1.2,0.327 and 0.287,-0.143 and -0.103,0.402 and 0.0429,-0.629 and -0.472,-1.1 and -1.05,-0.0265 (inactive) and -0.282 (inactive),0.415 and 0.242,0.594 and 0.65,0.752 and 0.715,0.969 and 0.59,1.23 and 0.743,1.02 and 0.17
O=C(NN=C1C[C@@H](O)[C@@H](O)[C@@H]2[C@@H]3C(=O)N(Cc4ccc5c(c4)OCO5)C(=O)[C@@H]3CC[C@H]12)OCc1ccccc1,1.15,0.48 (inactive),-0.157 (inactive),0.191 (inactive),-0.815,1.01 (inactive),-0.0047,0.707,-0.0259,-0.0828,-0.345,0.118,0.298,0.0692 (inactive),-0.464,-1.2,-0.0036,-0.904,-1.57,-2.22
CCC[C@@H]1C[C@@]1(CCC)[C@@H](NC(=O)c1ccc(-c2ccccc2)cc1)c1cccc(Cl)c1,-0.13 and -0.434,-0.173 (inactive) and 0.948 (inactive),-12.7 (active) and 1.75 (inactive),-0.86 (inactive) and 1.18 (inactive),0.678 and 3.32,-1.33 (inactive) and -0.003 (inactive),1.07 and 0.266,0.191 and -0.508,-0.585 and 0.419,0.78 and -0.0975,1.21 and 0.366,1.34 and 0.898,1.09 and 1.13,-3.74 (inactive) and -1.69 (inactive),-0.592 and 0.143,-0.826 and -0.349,-0.346 and 0.0087,-0.46 and -0.339,-0.0916 and -0.455,1.53 and 0.896
C=CCN(C(=O)C1N(c2c(Cl)cccc2CO)C(=O)C2C(C(=O)O)C3C=CC21O3)C(C)(C)C (stereo not given),-0.17 and -0.656,0.61 (inactive) and -1.92 (inactive),0.857 (inactive) and -1.43 (inactive),-0.509 (inactive) and -0.74 (inactive),0.893 and -1.28,2.58 (inactive) and 1.44 (inactive),-0.359 and -0.152,-1.7 and -1.45,-0.873 and -0.616,-0.403 and -0.366,0.769 and -1.57,-0.525 and -0.241,-0.269 and 0.798,-0.859 (inactive) and -1.07 (inactive),-0.788 and -1.43,-1.39 and -0.911,-1.85 and -0.913,-0.332 and 0.322,-2.02 and -2.22,-0.918 and -0.985
CC(C)CCN1CCc2nc(-c3ccccc3)c3c(c2C1)CO[C@@H](C)C3,0.837,-0.334 (inactive),-0.519 (inactive),0.622 (inactive),1.8,0.825 (inactive),-0.0641,0.444,0.922,-0.0578,-0.0208,0.233,-0.148,0.109 (inactive),0.476,0.77,0.516,0.579,0.689,0.55
C=CCN(C(=O)C(c1cccs1)N(C(=O)/C=C\C(=O)O)c1ccc(CCO)cc1)c1ccc(OC)cc1 (stereo not given),-1.26 and -1.84,-0.755 (inactive) and 0.13 (inactive),-0.548 (inactive) and -0.894 (inactive),-0.929 (inactive) and -0.544 (inactive),-0.879 and -1.32,1.92 (inactive) and 0.715 (inactive),-0.0446 and -0.0463,-1.86 and -2.24,-0.314 and -1.78,-0.231 and -0.348,-0.087 and -1.23,-0.26 and 0.0389,0.822 and 1.13,0.0213 (inactive) and 0.54 (inactive),-1.94 and -2.06,-1.57 and -1.13,-1.46 and -2.92,-1.38 and -2.79,-2.88 and -3.33,-1.56 and -1.86
C=C[C@H](OC)[C@@H](O)c1ccc(O)c(F)c1,-1.12 and -0.749,-0.603 (inactive) and 0.106 (inactive),-0.0898 (inactive) and -0.311 (inactive),-1.17 (inactive) and -0.327 (inactive),-0.93 and -0.808,-0.853 (inactive) and 0.238 (inactive),-0.0992 and -0.215,-2.38 and -1.6,-1.42 and -1.23,-0.435 and -0.387,1.2 and -1.38,-0.48 and -0.349,0.7 and 0.65,-0.257 (inactive) and 0.0293 (inactive),-1.35 and -1.61,-2.09 and -1.69,-2.36 and -1.75,-1.89 and -1.94,-2 and -1.4,-1.87 and -1.2
COC(=O)C1=C(C)N(Cc2ccccc2)[C@]23O[C@](C(=O)OC)(C(=O)N2[C@@H]1c1ccccc1)[C@H]1C(=O)N(c2ccccc2)C(=O)[C@H]13,0.343 and -0.0383,0.434 (inactive) and 0.397 (inactive),-0.261 (inactive) and -0.858 (inactive),-0.558 (inactive) and 0.264 (inactive),1.14 and 0.69,0.102 (inactive) and 0.185 (inactive),-0.0812 and -0.0245,0.468 and 0.611,0.649 and 1.11,0.253 and 0.0534,0.224 and 0.295,-0.0965 and 0.134,-0.362 and -0.418,0.0537 (inactive) and -0.654 (inactive),0.775 and 1.09,0.989 and 0.463,0.367 and 0.392,0.514 and 0.835,0.629 and 0.666,0.111 and -0.155

# From PubChem BioAssay
